From PubChem
Sampled rows, rich in hits. Any-hit rate of the full collection: about 27%.
sEH act: soluble epoxide hydrolase activators, primary screen, biochemical, human sEH | purified human sEH enzymatic activity, activator screen | 0.04% of 91,000 active | activation, % at 2 µM; in the data active means activation above about 37%
CYP2C19 activ: human CYP2C19 activators, primary screen, biochemical, luminescence. Cytochrome P450 2C19 (Homo sapiens), P33261. recombinant CYP2C19, luciferin-H EGE luminescence; stronger effect = higher value; 0 = fully inhibited enzyme, 1 = untreated enzyme. activation factor at 5 µM. 96,000 tested, under 10 active. AID 1025, 2008;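 active means activation factor of at least 2 at 5 µM in the primary screen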;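 further: 0 = wells with 2.5 mM tranylcypromine and 1 = vehicle-only wells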
CYP2C9 inh: blockers of cytochrome P450 2C9 activity – biochemical, luminescence, ADME assay, primary screen; P11712; CYP2C9 Supersomes, luciferin-H conversion; AID 777, 2007; 20% of 96,000 active; inhibition, % at 5 µM;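 active means blocking of liver enzyme CYP2C9 beyond about 50% at 5 µM, limit read from the data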
Target sequence (P11712 whole entry, looked up): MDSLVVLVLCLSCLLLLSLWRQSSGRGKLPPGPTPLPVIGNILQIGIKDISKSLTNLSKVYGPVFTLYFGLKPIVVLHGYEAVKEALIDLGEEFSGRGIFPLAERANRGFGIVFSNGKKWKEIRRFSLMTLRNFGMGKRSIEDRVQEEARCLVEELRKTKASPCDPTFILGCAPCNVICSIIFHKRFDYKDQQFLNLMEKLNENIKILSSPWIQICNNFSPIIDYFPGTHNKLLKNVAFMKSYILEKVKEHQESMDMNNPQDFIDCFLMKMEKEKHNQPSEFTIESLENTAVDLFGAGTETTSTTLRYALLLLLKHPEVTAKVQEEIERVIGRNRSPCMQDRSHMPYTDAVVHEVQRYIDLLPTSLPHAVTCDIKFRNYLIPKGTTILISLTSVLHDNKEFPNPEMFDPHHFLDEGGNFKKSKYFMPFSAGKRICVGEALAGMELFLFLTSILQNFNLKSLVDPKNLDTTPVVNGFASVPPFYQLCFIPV
CYP2C9 act: human CYP2C9 activators, primary screen, biochemical, luminescence; recombinant CYP2C9, luciferin-H conversion; stronger effect = higher value; factor 1 = untreated enzyme, 0 = blocked; activation factor at 5 µM; 1.4% of 96,000 active;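 active means activation factor of 2 or more for CYP2C9 at a 5 µM dose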;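 further: 0 = sulfaphenazole-blocked wells and 1 = vehicle-only wells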
sEH inhibitor: soluble epoxide hydrolase inhibitors, primary screen, biochemical, human sEH | Bifunctional epoxide hydrolase 2 (Homo sapiens), P34913 | recombinant human sEH enzymatic activity assay | inhibition, % at 2 µM | 0.34% of 91,000 active | AID 707, 2007; in the data active means inhibition above about 80%
CYP2C19 inhib: blockers of cytochrome P450 2C19 activity – biochemical, luminescence, ADME assay, primary screen; CYP2C19 Supersomes, luciferin-H EGE luminescence, 30 min; P33261; 21% of 96,000 active; AID 778, 2007; inhibition, % at 5 µM;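 active means CYP2C19 inhibition above a set limit at 5 µM in the primary screen, cut at about 50% in these data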;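 further: plate controls were negative control wells for no effect and 2.5 mM tranylcypromine positive control for full effect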
* hit, by the source's call; . = no result shown.

SMILES	sEH act	CYP2C19 activ	CYP2C9 inh	CYP2C9 act	sEH inhibitor	CYP2C19 inhib
CC(C)=C(C#N)c1nc2ccccc2s1	-3.0	0.4	-0.3	1	1.1	56.1*
COC(=O)c1[nH]c2ccc(C)cc2c1NS(=O)(=O)c1ccc(F)cc1	-22.6	0.2	35.9	0.6	22.2	76.8*
CCCCC1=NN2C(=N)CC(=O)N=C2S1	-3.1	0.9	11.6	0.9	8.6	8.8
O=C(CCc1ccc(S(=O)(=O)NCc2ccccc2)cc1)N1CCN(Cc2ccc3c(c2)OCO3)CC1	-1.5	0.5	64.8*	0.4	2.7	46.9
CCOC(=O)c1c(NC(=O)CC2Nc3cc(C)c(C)cc3NC2=O)sc(C)c1C (configuration not stated)	7.0	0.6	68.6*	0.3	-3.5	43.7
O=C(Cc1c(F)cccc1Cl)Nc1ccncc1	-1.0	0.2	70.6*	0.3	0.8	81.5*
COc1ccccc1CN1CCN(C(CC(C)C)c2nnnn2Cc2cccs2)CC1 (configuration not stated)	.	0.1	58.2*	0.4	.	92.3*
Cc1ccc(C)c(C(=O)Cn2ncc(Cl)c(Cl)c2=O)c1	-7.3	0.8	-106.2	2.1*	7.1	16.7
COc1ccc(N2CCN(C(=O)CSc3nnc4c5cc(C)ccc5n(C)c4n3)CC2)cc1	.	0.2	55.9*	0.4	.	80.6*
COc1cc(CNCCc2c[nH]c3ccccc23)ccc1OCc1ccc(F)cc1	5.2	0.4	47.3	0.5	-2.0	62.7*
Cc1ccc(S(=O)(=O)N(CC(=O)N2CCCCC2)c2cccc(C)c2)cc1	12.5	.	.	.	-9.7	.
Clc1ccc(CNC2CCCC2)c(Cl)c1	21.4	0.2	-11.4	1.1	-21.7	76.6*
CCOC(=O)C1=C(C)NC(=O)CC1c1cc2c(cc1Br)OCO2 (configuration not stated)	.	0	89.8*	0.1	.	98.8*
CO/N=C/NC(=O)NOCc1c(Cl)cccc1Cl	8.2	0.9	-4.4	1	-7.2	10.5
Cc1ccccc1NC(=O)COc1nsnc1N1CCOCC1	25.6	0.4	14.8	0.9	-26.1	60.2*
COC(=O)Cn1c(C)c(C#N)c2ccccc21	-9.3	.	.	.	9.3	.
COCCN(Cc1cc2cc3c(cc2[nH]c1=O)OCO3)C(=O)c1cccs1	-0.4	0.7	5.1	0.9	0.0	34.2
Cc1ccccc1-n1c(C)nnc1SCc1nc2ccccc2s1	.	0.2	22.3	0.8	.	75.7*
CCOC(=O)c1cnc(SCc2ccc(C(C)(C)C)cc2)nc1N	-12.3	1.1	69.9*	0.3	10.5	-5.5
COc1ccc(-c2nc(CNS(=O)(=O)c3cc(OC)ccc3OC)cs2)cc1	.	0.3	72.3*	0.3	.	70.5*
COc1ccc(Br)cc1C1N2CC3(C)CN1CC(C)(C2)C3=O (configuration not stated)	.	0.2	-5.3	1.1	.	77.3*
COC(=O)c1ccc(N2CCN(S(=O)(=O)c3ccccc3)CC2)c([N+](=O)[O-])c1	.	0.9	30.6	0.7	.	13.4
Cc1cccc(N(C(=O)Nc2ccccc2)C2=NCC(C)S2)c1 (configuration not stated)	.	0.3	81.2*	0.2	.	68.2*
CCOc1ccccc1NC(=O)CC1Nc2cc(C)c(C)cc2NC1=O (configuration not stated)	1.2	0.8	42.2	0.6	0.9	16.7
N#Cc1c2n(c(=O)[nH]c1=O)CCCCC2	-10.5	.	.	.	5.6	.
SMILES	sEH act	CYP2C19 activ	CYP2C9 inh	CYP2C9 act	sEH inhibitor	CYP2C19 inhib
CCc1ccc2c(COn3nnc4ccc(S(=O)(=O)N(C)C)cc43)cc(=O)oc2c1	-4.4	0.7	26.3	0.7	8.1	26.3
CCCCn1c(SCC(=O)Nc2cc(C)on2)nc2ccccc2c1=O	-2.4	0.8	9.7	0.9	0.4	18.1
Nc1cc(N)nc(SCC(=O)N2CCCCC2)n1	12.4	0.9	51.7*	0.5	-11.1	14.4
O=C(NCCOC(=O)C1COc2ccccc2O1)c1cccnc1 (configuration not stated)	9.4	1	12.0	0.9	-9.5	4.9
CCNc1nc(NCC)nc(N2CC(=O)N(CC(=O)OCC)C2=N)n1	6.8	.	.	.	-4.2	.
O=C(COn1nnc2ccccc21)NCC1CCCCC1	-3.4	0.4	5.1	0.9	6.5	55.2*
CCOC(=O)c1c(CN2CCCCC2)oc2ccc(O)cc12	0.8	1	-9.7	1.1	-1.2	4.4
c1csc(CCNc2ncnc3sc4c(c23)CCC4)c1	-10.0	0.1	46.4	0.5	13.7	93.8*
COc1ccc2nc(NC(=O)CCc3nc(-c4ccccc4F)no3)sc2c1	-6.9	0.7	47.7	0.5	9.3	27.1
CC(C)NC(=O)Cn1cc(C#N)c2cc(Br)ccc21	-5.6	0.3	31.8	0.7	7.0	73.2*
CCOC(=O)N1CCN(c2c(Nc3ccc4c(c3)OCCO4)c(=O)c2=O)CC1	-9.6	0.9	-103.0	2*	10.1	10.7
Cc1noc(C)c1CSCC(=O)N1CCN(c2ccc(F)cc2)CC1	-8.8	0.4	45.9	0.5	7.0	62.7*
Cc1ccccc1Oc1ncccc1C(=O)/C(C#N)=C/N(C)C	16.0	0.7	0.9	1	-14.8	34.9
Cc1[nH]c2ccc(C(=O)O)cc2c1C	23.3	0	19.4	0.8	-30.5	99.1*
COC(=O)c1nnn(-c2nonc2N)c1CN1CCc2ccccc21	-6.8	0	71.5*	0.3	6.2	96.2*
Cc1ccc2[nH]c(=O)c(CN(Cc3nnnn3Cc3ccccc3)C3CCCC3)cc2c1	-7.4	0.6	48.6	0.5	5.6	38.3
CCCc1nc(SCC(=O)N2CCc3ccccc32)c2c(=O)n(C)c(=O)n(C)c2n1	.	0.9	50.0*	0.5	.	10.8
CC(C)NC(=O)c1nc2ccccc2s1	9.0	0.7	9.2	0.9	-5.8	25.2
C=C(c1cccc2ccccc12)P(=O)(O)O	-9.3	1.2	-10.0	1.1	9.4	-16.8
CC(OC(=O)CNC(=O)c1ccc2c(c1)OCO2)C(=O)NCCC1=CCCCC1 (configuration not stated)	10.1	0.4	40.9	0.6	-10.7	62.6*
